# High-throughput results: PubChem, National Center for Advancing Translational Sciences (NCATS)
# Most compounds without a hit are left out; they make up all but 19% or so of the library.
# HT1080-NT tox: qHTS for induction of synthetic lethality in tumor cells producing 2HG: qHTS for the HT-1080-NT fibrosarcoma cell line. Potency, µM (doses to about 46.1 µM), for the others: at the highest dose activity, negative = less viability, most hits filed as cytotoxic. HT-1080-NT fibrosarcoma viability, CellTiter-Glo ATP luminescence, 48 h. 1.6% of 360,000 active;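 note: NT is the 2HG producing partner of a matched IDH1 knockdown line; potency is the fitted concentration of half-maximal effect; 0% = DMSO-treated cells and -100% = media-only wells without cells; nearly all actives have a fitted effect of over 55% in size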
#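 750 cells/well, RPMI + 5% FBS; 2 h settle, compound pin-transfer, 48 h at 37 degrees C. CellTiter-Glo 10 min RT, luminescence. Normalized to DMSO and media-only wells.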
# HT1080 IDH1KD tx: qHTS for induction of synthetic lethality in tumor cells producing 2HG: qHTS for the HT-1080-IDH1KD cell line; HT-1080 IDH1 knockdown viability, ATP luminescence, 48 h; Potency, µM (highest dose often 46.1 µM), for the others: at the top dose activity, negative = toxicity, hits mostly cytotoxic; 2% of 360,000 active; AID 686971, 2013;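 note: potency is the fitted concentration of half-maximal effect; 0% = DMSO wells and -100% = cell-free medium wells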
#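 After a 2 h attachment period, IDH1KD HT-1080 cells took pin-transferred compound for 48 h at 37 °C; ATP-based luminescence after 10 min room-temperature reagent incubation reported viability.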
# IL-1B inflam inh: qHTS for Inhibitors of Inflammasome Signaling: IL-1-beta AlphaLISA Primary Screen | THP-1 LPS/ATP IL-1B secretion, AlphaLISA, 16 h; hits give low values | activity change, % at 57.5 µM | 4.7% of 360,000 active; in the data active = activity change below about -50%; inconclusive = mostly about -30% to -49%
#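 THP-1 cells pretreated 1 hr with compounds (up to 57.5 uM final), then stimulated with LPS (250 ng/mL final) plus ATP (1.25 mM final); secreted IL-1B measured by AlphaLISA after 16 hr, decreased signal indicating inhibition.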
# TDP1 cell CPT: qHTS for Inhibitors of human tyrosyl-DNA phosphodiesterase 1 (TDP1): qHTS in cells in presence of CPT; chicken DT40 Tdp1-/-;hTDP1 cells + 20 nM CPT, ATP luminescence, 48 h; Potency, µM (series often up to 46.2 µM), for the others: top-dose activity change, negative = growth inhibition, usual class: inhibitors; 12% of 420,000 active; AID 686979, 2013; note: potency is the fitted concentration of half-maximal effect; nearly all actives have a fitted effect of over 55% in size
#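 Chicken DT40 Tdp1-/- cells complemented with human TDP1, 400 cells/well, exposed to compounds plus 20 nM camptothecin for at least 48 h at 37 C; viability read as ATP content by CellTiter-Glo luminescence.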
# TDP1 cell noCPT: qHTS for Inhibitors of human tyrosyl-DNA phosphodiesterase 1 (TDP1): qHTS in cells in absence of CPT; AID 686978, 2013; 15% of 420,000 active; DT40 Tdp1-/- hTDP1 cells, no CPT, ATP luminescence, 48 h; Potency, µM (series often up to 46.2 µM), for the others: at the top dose activity change, negative = growth inhibition, most hits filed as inhibitors; note: potency is the fitted concentration of half-maximal effect; nearly all actives have a fitted effect of over 55% in size
#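 Compound effects on proliferation are scored in DT40 Tdp1-/-;hTDP1 cells in the absence of CPT. ATP levels (CellTiter-Glo luminescence) are recorded after a ≥48 hr, 37 °C incubation.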
# * hit, by the source's call; ? = inconclusive; . = no result given; [ ] = remark or other dose. Unless noted, calls come from the whole dose curve; as a rule, active = well fitted curve in the direction sought with a large enough effect; inconclusive = small, poorly fitted or top-dose-only effect, or another doubt; inactive = no such curve, though single readings can be large; an effect the other way counts as inactive or inconclusive. Unless noted, % is set by controls: 0 for no effect and ±100 for the full control effect.
SMILES,HT1080-NT tox,HT1080 IDH1KD tx,IL-1B inflam inh,TDP1 cell CPT,TDP1 cell noCPT
COc1cc(NC(=O)c2ccc(Cl)cc2)c(OC)cc1NC(=O)CN1CCOCC1,21%,12%,?,?,?
Cc1ccc(-c2noc(CN(C(=O)c3cccc(Br)c3)C(C)C)n2)cc1,-2%,-9%,-17,?,?
Cc1c(C(N)=O)sc2nc(-c3ccccc3)cn12,17%,13%,0,-3%,-7%
COc1cccc(/C=N/Nc2nc3ccccc3[nH]2)c1OC,14%,13%,-12,7%,-27%
CCOC(=O)[C@]12CCC=C1N(Cc1ccc3c(c1)OCO3)C(=O)[C@H](CC(=O)N1CCC(c3ccccc3)CC1)C2,-20%,?,?,?,16µM*
COc1ccc(OC)c(S(=O)(=O)N2Cc3ccccc3CC2C(=O)Nc2ccc(C(C)=O)cc2)c1 (stereo not given),.,.,.,?,10µM*
CCOc1cc(S(=O)(=O)n2cc(-c3ccc(F)cc3)c(N)n2)cc(OCC)c1OCC,-18%,-10%,-7,?,13µM*
CC(=O)c1cccc(-c2ccnc3c2CC(C(=O)NCCC(F)(F)F)O3)c1 (stereo not given),?,21µM*,74,?,?
COc1cccc(Cn2c(NCc3ccco3)nc3c2c(=O)n(C)c(=O)n3C)c1,-27%,-24%,-23,1.8µM*,1.5µM*
COc1ccc(C2=C/C(=C\c3cccc(OC(C)=O)c3)C(=O)O2)cc1,0%,-4%,-21,?,?
CC(C)C[C@H]1COCCS(=O)(=O)N1Cc1ccc(Cl)c(Cl)c1,0%,4%,-29,?,?
COC(=O)c1cc(-c2c(-c3cc(OC)c(OC)c(OC)c3)noc2C)cc([N+](=O)[O-])c1,-2%,-8%,15,16µM*,16µM*
Cc1oc(-c2ccc(Cl)cc2)nc1CN1CCCC(C(=O)NCc2ccco2)C1 (stereo not given),0%,-14%,-51*,?,23µM*
Cc1nn2c(=O)cc(COC(=O)c3ccc(NC(=O)COc4ccc(C)c(C)c4)cc3)nc2s1,.,.,.,-30%,?
Cc1cc(NC(=O)c2cc3n(n2)C(C(F)(F)F)CC(c2ccco2)N3)n(-c2ccccc2)n1 (stereo not given),-22%,-27%,-13,?,15µM*
Cc1ccc(NC(=O)c2ccc(CSc3ccccn3)cc2)cc1,-9%,-18%,?,?,23µM*
COc1ccc2[nH]c(C)c(C(=O)CN3CCN(C(=O)c4ccco4)CC3)c2c1,-4%,0%,1,-13%,-8%
Cc1c(Cl)ccc2c(C(=O)NCCCn3nccc3C)cc(-c3ccccn3)nc12,-7%,-1%,-3,21µM*,?
O=C(c1c2c(nc3ccccc13)C(=O)N(C1CCCCC1)C2)N1CCN(c2ccc(F)cc2)CC1,.,.,.,21µM*,26µM*
O=S(Cc1ccc(Cl)cc1)CC(O)(c1ccccc1)c1ccccc1 (stereo not given),10%,11%,14,-6%,7%
C=CCn1c2ccccc2c2nnc(SCCN3CCCCC3)nc21,-16%,-8%,-14,-26%,18µM*
CCCCN(C(=O)Cc1ccc(S(=O)(=O)N2CCOCC2)s1)c1c(N)n(CC(C)C)c(=O)[nH]c1=O,0%,6%,23,-2%,0%
CCOC(=O)Cn1cnc2sc3c(c2c1=O)CCC3,-3%,0%,8,-14%,-3%
COCCn1c(NCc2ccco2)nc2c1c(=O)[nH]c(=O)n2C,14%,3%,22,-4%,-10%
Cn1c(=O)c(-c2ccc(Cl)cc2)nc2cnc(Nc3ccccc3)nc21,.,.,.,6%,13%
SMILES,HT1080-NT tox,HT1080 IDH1KD tx,IL-1B inflam inh,TDP1 cell CPT,TDP1 cell noCPT
Cc1c(C(=O)C(=O)NCc2cccs2)c2ccccc2n1C,?,28%,-2,13%,-28%
Cc1ccc(NS(=O)(=O)c2c(C)nc3sc(C)cn3c2=O)c(C)c1,.,.,.,18µM*,18µM*
COc1ccc(OC2C(=O)N(Cc3ccc(F)cc3)C2c2cc(OC)c(OC)c(OC)c2)cc1 (stereo not given),-7%,-2%,-17,?,23µM*
COc1ccc(-c2cn3cccnc3n2)cc1NC(=O)COc1ccccc1,.,.,.,21µM*,13µM*
CCCCCn1c(C)c2c(OCC)cccc(=O)c2c1C,0%,-2%,-2,23µM*,?
Cc1ccc2nc(-c3ccco3)c(Cc3ccccc3)n2c1,?,23µM*,1,?,?
Oc1c(C(c2ccccc2F)N2CCN(c3ccccc3F)CC2)sc2nc(-c3ccco3)nn12 (stereo not given),.,.,.,-24%,-24%
CN(C)S(=O)(=O)c1ccc(C(=O)N2CC(=O)Nc3ccc(F)cc3C2c2ccc(F)cc2)cc1 (stereo not given),0%,0%,-3,-1%,-3%
Cc1cc(C(=O)Cn2nc(C(=O)O)c3ccccc3c2=O)c(C)n1-c1cccc(C(F)(F)F)c1,25%,13%,18,-15%,-13%
O=C(Nc1cccc(S(=O)(=O)N2CCOCC2)c1)C1COc2ccccc2O1 (stereo not given),2%,12%,-4,-27%,?
Cc1cc(C(=O)CN2C(=O)NC3(CCCC3)C2=O)c(C)n1-c1ccc2c(c1)OCO2,4%,13%,-16,-24%,?
COc1ccc(S(=O)(=O)N(Cc2ccccc2)c2ccccc2C(=O)Nc2ccccc2C(=O)NCc2ccco2)cc1,6%,1%,-6,?,5.8µM*
O=C(NCCc1ccccc1)c1ccco1,17%,18%,5,5%,1%
O=c1[nH]cnc2c1ncn2C1OCC(O)C(O)C1O (stereo not given),1%,0%,7,-9%,-11%
c1ccc(N2CCN(c3nc4ccccc4n4cnnc34)CC2)cc1,5%,3%,11,?,?
C=CC#CC1(O)CC(C)N(C)CC1C (stereo not given),0%,0%,-13,19%,1%
COc1ccccc1NC(=O)C1=C(C)Nc2nnnn2C1c1ccccc1OC (stereo not given),2%,-2%,20,6%,-8%
CCOc1cc(/C=N/NC(=O)CNc2cccc(C)c2)ccc1OC(=O)c1ccccc1,-1%,-1%,-7,?,18µM*
O=C(c1ccc(S(=O)(=O)N2CCCCCC2)cc1)N1CCN(c2ccccc2)CC1,5%,10%,-16,-18%,?
S=C(NCCN1CCOCC1)N1CCN(c2cccc(Cl)c2)CC1,-2%,-4%,-92*,-1%,?
Cc1ccc(Cn2c(C)c(C(=O)NCc3cccs3)sc2=O)cc1,5%,-1%,?,?,-30%
COc1cc(CN2C[C@@H](CO)O[C@@H](n3cnc4c(NC5CCCC5)ncnc43)C2)cc(OC)c1OC,11%,8%,-9,-7%,?
